Data as given in PubChem BioAssay (EPA / NIEHS).
Inconclusive results are not listed. Calls of active or inactive are those of the source. Rule for the calls, unless noted: active = hit-call score of the fitted dose curve at least 0.9, where 1 is the maximum; inactive = score below 0.9.

Assays:
[1] = read-out: succinate dehydrogenase complex iron sulfur subunit B (SDHB), SDHB (gene 6390); experiment: LTEA_HepaRG_SDHB: Life Technologies and Expression Analysis (LTEA) Assay for succinate dehydrogenase complex iron sulfur subunit B (SDHB) using HepaRG (AID 2283528); conditions: mRNA level, 48 h; actives raise or lower the signal
Outline: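 SDHB transcript level read by TaqMan qRT-PCR, housekeeping-normalised (ACTB, GAPDH, POLR2A), after 48 h chemical treatment of plated HepaRG cells; eight concentrations top 100 uM, half-log steps, 0.5% DMSO, duplicates; fitted both directions against DMSO.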

[2] = read-out: Signal transducer and activator of transcription 3 (Homo sapiens) (UniProt P40763); experiment: LTEA_HepaRG_STAT3: Life Technologies and Expression Analysis (LTEA) Assay for Signal transducer and activator of transcription (STAT3) using HepaRG (AID 2283529); conditions: mRNA level, 48 h; actives raise or lower the signal
Outline: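 Differentiated HepaRG cells, serum-free induction medium, dosed 48 h in duplicate, 8 half-log concentrations from 100 uM in 0.5% DMSO. STAT3 mRNA by qRT-PCR, normalised to ACTB, GAPDH, POLR2A; bidirectional fit versus DMSO.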

[3] = read-out: solute carrier (SLCO1B1), SLCO1B1 (gene 10599); experiment: LTEA_HepaRG_SLCO1B1: Life Technologies and Expression Analysis (LTEA) Assay for solute carrier (SLCO1B1) using HepaRG (AID 2283530); conditions: mRNA level, 48 h; actives raise or lower the signal
Outline: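 SLCO1B1 transcript levels were quantified by TaqMan qRT-PCR using three housekeeping genes for normalization. This followed 48 h chemical exposure (100 uM top, half-log, 8 points, 0.5% DMSO) of HepaRG liver cells, with gain or loss fitted relative to DMSO.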

[4] = read-out: sulfotransferase 2A1 (SULT2A1), SULT2A1 (gene 6822); experiment: LTEA_HepaRG_SULT2A1: Life Technologies and Expression Analysis (LTEA) Assay for sulfotransferase 2A1 (SULT2A1) using HepaRG (AID 2283531); conditions: mRNA level, 48 h; actives raise or lower the signal
Outline: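 Expression change of SULT2A1, by qRT-PCR with three housekeeping-gene normalization, was scored bidirectionally versus DMSO. Cells: differentiated HepaRG, dosed in duplicate for 48 h across 8 points, highest 100 µM, half-log dilution, 0.5% DMSO.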

[5] = read-out: Transforming Growth Factor (TGFA), TGFA (gene 7039); experiment: LTEA_HepaRG_TGFA: Life Technologies and Expression Analysis (LTEA) Assay for Transforming Growth Factor (TGFA) using HepaRG (AID 2283532); conditions: mRNA level, 48 h; actives raise or lower the signal
Outline: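 Differentiated HepaRG cells exposed 48 hours in serum-free induction medium, 0.5% DMSO vehicle, 8-point half-log series from 100 uM, in duplicate. TGFA mRNA by TaqMan qRT-PCR, normalised to ACTB, GAPDH, POLR2A; bidirectional fit versus DMSO.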

TIMP1, TIMP1 (gene 7076) = experiment: LTEA_HepaRG_TIMP1: Life Technologies and Expression Analysis (LTEA) Assay for TIMP1 using HepaRG (AID 2283534); conditions: mRNA level, 48 h; actives raise or lower the signal
Outline: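 Bidirectional change in TIMP1 transcript versus 0.5% DMSO, measured by TaqMan qRT-PCR with three housekeeping genes for normalization. HepaRG human liver cells dosed 48 h in duplicate, top concentration 100 uM with half-log dilutions.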

[6] = read-out: Tumor necrosis factor receptor 1 (TNFRSF1A), TNFRSF1A (gene 7132); experiment: LTEA_HepaRG_TNFRSF1A: Life Technologies and Expression Analysis (LTEA) Assay for Tumor necrosis factor receptor 1 (TNFRSF1A) using HepaRG (AID 2283535); conditions: mRNA level, 48 h; actives raise or lower the signal
Outline: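 mRNA measured by qRT-PCR (TaqMan, Fluidigm arrays) against ACTB/GAPDH/POLR2A housekeepers after 48 h chemical exposure of HepaRG cells. Top concentration 100 uM, half-log 8-point series, duplicates; vehicle 0.5% DMSO, both fit directions.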

[7] = read-out: Thyroid Hormone Responsive (THRSP), THRSP (gene 7069); experiment: LTEA_HepaRG_THRSP: Life Technologies and Expression Analysis (LTEA) Assay for Thyroid Hormone Responsive (THRSP) using HepaRG (AID 2283536); conditions: mRNA level, 48 h; actives raise or lower the signal
Outline: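 Differentiated HepaRG cells treated 48 h in serum-free induction medium with 8 half-log concentrations up to 100 uM (0.5% DMSO), duplicates. THRSP mRNA by TaqMan qRT-PCR normalised to ACTB, GAPDH, POLR2A; bidirectional fit versus DMSO.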

[8] = read-out: UDP glucuronosyltransferase (UGT1A1), UGT1A1 (gene 54658); experiment: LTEA_HepaRG_UGT1A1: Life Technologies and Expression Analysis (LTEA) Assay for UDP glucuronosyltransferase (UGT1A1) using HepaRG (AID 2283538); conditions: mRNA level, 48 h; actives raise or lower the signal
Outline: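 HepaRG cells, 0.5% DMSO vehicle, 48 h exposure in serum-free induction medium to 8-point half-log series topping at 100 uM, in duplicate. UGT1A1 mRNA by Fluidigm qRT-PCR, normalized to ACTB/GAPDH/POLR2A; bidirectional fit versus DMSO.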

[9] = read-out: UDP glucuronosyltransferase (UGT1A6), UGT1A6 (gene 54578); experiment: LTEA_HepaRG_UGT1A6: Life Technologies and Expression Analysis (LTEA) Assay for UDP glucuronosyltransferase (UGT1A6) using HepaRG (AID 2283539); conditions: mRNA level, 48 h; actives raise or lower the signal
Outline: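 Expression was quantified by TaqMan qRT-PCR on Fluidigm arrays with ACTB/GAPDH/POLR2A normalization and bidirectional fitting against 0.5% DMSO. HepaRG cells (~100,000/well) were treated in duplicate for 48 h at eight half-log concentrations up to 100 uM in serum-free induction medium.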

[10] = read-out: X-box binding protein 1 (XBP1), XBP1 (gene 7494); experiment: LTEA_HepaRG_XBP1: Life Technologies and Expression Analysis (LTEA) Assay for X-box binding protein 1 (XBP1) using HepaRG (AID 2283540); conditions: mRNA level, 48 h; actives raise or lower the signal
Outline: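 XBP1 transcript by qRT-PCR (housekeeping-normalized: ACTB, GAPDH, POLR2A) after 48 h chemical treatment of HepaRG cells, 8-point half-log series topping at 100 uM, vehicle 0.5% DMSO. Gain and loss of signal fitted relative to DMSO.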

[11] = LTEA_HepaRG_LDH_cytotoxicity: Cytotoxicity Assessment in the Life Technologies and Expression Analysis (LTEA) Assay (AID 2283563; active = hit-call score of the fitted dose curve at least 0.9, where 1 is the maximum)
Outline: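 LDH release into culture medium read after 48 h chemical treatment of HepaRG cells. Duplicate wells, eight-point half-log series topping at 100 uM, 0.5% DMSO vehicle and baseline.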

[12] = ATG_XTT_Cytotoxicity: Cytotoxicity Assessment in the Attagene TRANS-FACTORIAL HepG2 Assay (AID 2283584; active = hit-call score of the fitted dose curve at least 0.9, where 1 is the maximum)
Outline: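 Viability endpoint from XTT after 24 h chemical exposure of reporter-transfected human HepG2 liver cells; signal loss fitted relative to DMSO negative control.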

[13] = TOX21_p53_BLA_p2_viability: Viability Assessment in the Tox21 HCT-116 p53 Agonism Beta-lactamase Assay, Phase 2 (AID 2283591; active = hit-call score of the fitted dose curve at least 0.9, where 1 is the maximum;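 note: compound exposure lasted 16 h at 37 °C; actives lower the ATP signal meaning cytotoxicity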)
Outline: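 HCT116 p53-bla cells, 4000/well, dosed after 5 h plating (217-fold dilution of DMSO stocks) and incubated 16 h at 37C. Viability taken as cellular ATP by CellTiter-Glo luminescence after 30 min RT; signal loss marks cytotoxicity.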

[14] = TOX21_p53_BLA_p3_viability: Viability Assessment in the Tox21 HCT-116 p53 Agonism Beta-lactamase Assay, Phase 3 (AID 2283593; active = hit-call score of the fitted dose curve at least 0.9, where 1 is the maximum;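 note: cells exposed to compound for 16 h before reading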)
Outline: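 HCT116 cells, 4000/well, dosed 5 h after plating by pin transfer (217-fold dilution from DMSO stock) and incubated 16 h at 37C, 5% CO2. Viability read as ATP luminescence with CellTiter-Glo after 30 min at room temperature.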

[15] = molecular target: Cellular tumor antigen p53 (Homo sapiens) (UniProt P04637); experiment: TOX21_p53_BLA_p3_ratio: Tox21 HCT-116 p53 Agonism Beta-lactamase Assay, Ratio, Phase 3 (AID 2283596; active = hit-call score of the fitted dose curve at least 0.9, where 1 is the maximum)
Outline: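 HCT116 p53-bla cells (4000/well) given compound in DMSO (217-fold dilution) after 5 h, incubated 16 h at 37C. CCF4-AM substrate 2 h at room temperature; 460/530 nm emission ratio, gain fitted against DMSO.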

[16] = read-out: Cellular tumor antigen p53 (Homo sapiens) (UniProt P04637); experiment: LTEA_HepaRG_TP53: Life Technologies and Expression Analysis (LTEA) Assay for Tumor Protein P53 (TP53) using HepaRG (AID 2283537); conditions: mRNA level, 48 h; actives raise or lower the signal
Outline: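 TP53 transcript measured by qRT-PCR, normalized to three housekeeping genes, after 48 h treatment of human HepaRG cultures with chemicals from 100 uM downward in half-log steps (0.5% DMSO vehicle, serum-free induction medium). Up- or down-regulation fitted against DMSO.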

[17] = molecular target: Cellular tumor antigen p53 (Homo sapiens) (UniProt P04637); experiment: TOX21_p53_BLA_p2_ratio: Tox21 HCT-116 p53 Agonism Beta-lactamase Assay, Ratio, Phase 2 (AID 2283592; active = hit-call score of the fitted dose curve at least 0.9, where 1 is the maximum)
Outline: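 Gain-of-signal p53 agonism was scored from the beta-lactamase FRET ratio (460/530 nm, 405 nm excitation) in HCT116 cells treated 16 h at 37C, 5% CO2, with DMSO serving as negative control and baseline.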

[18] = TOX21_p53_BLA_p4_viability: Viability Assessment in the Tox21 HCT-116 p53 Agonism Beta-lactamase Assay, Phase 4 (AID 2283597; active = hit-call score of the fitted dose curve at least 0.9, where 1 is the maximum;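 note: hits lower the luminescence signal meaning cytotoxicity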)
Outline: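 Following a 16 h exposure at 37C, the treated HCT116 wells were first read for the FRET ratio. They were then lysed with CellTiter-Glo, and ATP luminescence was recorded after 30 min at room temperature.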

[19] = read-out: Transforming Growth Factor (TGFB1), TGFB1 (gene 7040); experiment: LTEA_HepaRG_TGFB1: Life Technologies and Expression Analysis (LTEA) Assay for Transforming Growth Factor (TGFB1) Transporter using HepaRG (AID 2283533); conditions: mRNA level, 48 h; actives raise or lower the signal
Outline: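 TGFB1 transcript measured by qRT-PCR with normalisation to three housekeeping genes (ACTB, GAPDH, POLR2A); human HepaRG line treated in duplicate for 48 hr with an 8-point series topping at 100 uM, 0.5% DMSO vehicle, bidirectionally fitted.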

Measured: AC50

Cellular tumor antigen p53 (Homo sapiens), sequence (P04637 whole entry, looked up): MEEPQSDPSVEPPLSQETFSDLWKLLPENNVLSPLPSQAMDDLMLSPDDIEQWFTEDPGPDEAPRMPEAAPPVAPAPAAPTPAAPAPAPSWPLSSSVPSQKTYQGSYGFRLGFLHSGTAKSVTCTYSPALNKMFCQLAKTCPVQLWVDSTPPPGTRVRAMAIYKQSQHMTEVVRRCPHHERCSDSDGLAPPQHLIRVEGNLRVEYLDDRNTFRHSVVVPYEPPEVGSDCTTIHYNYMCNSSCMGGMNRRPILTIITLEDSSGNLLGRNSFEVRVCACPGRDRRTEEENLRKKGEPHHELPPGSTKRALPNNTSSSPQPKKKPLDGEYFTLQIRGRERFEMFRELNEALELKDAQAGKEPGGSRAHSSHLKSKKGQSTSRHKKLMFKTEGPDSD
Signal transducer and activator of transcription 3 (Homo sapiens), sequence (P40763 whole entry, looked up): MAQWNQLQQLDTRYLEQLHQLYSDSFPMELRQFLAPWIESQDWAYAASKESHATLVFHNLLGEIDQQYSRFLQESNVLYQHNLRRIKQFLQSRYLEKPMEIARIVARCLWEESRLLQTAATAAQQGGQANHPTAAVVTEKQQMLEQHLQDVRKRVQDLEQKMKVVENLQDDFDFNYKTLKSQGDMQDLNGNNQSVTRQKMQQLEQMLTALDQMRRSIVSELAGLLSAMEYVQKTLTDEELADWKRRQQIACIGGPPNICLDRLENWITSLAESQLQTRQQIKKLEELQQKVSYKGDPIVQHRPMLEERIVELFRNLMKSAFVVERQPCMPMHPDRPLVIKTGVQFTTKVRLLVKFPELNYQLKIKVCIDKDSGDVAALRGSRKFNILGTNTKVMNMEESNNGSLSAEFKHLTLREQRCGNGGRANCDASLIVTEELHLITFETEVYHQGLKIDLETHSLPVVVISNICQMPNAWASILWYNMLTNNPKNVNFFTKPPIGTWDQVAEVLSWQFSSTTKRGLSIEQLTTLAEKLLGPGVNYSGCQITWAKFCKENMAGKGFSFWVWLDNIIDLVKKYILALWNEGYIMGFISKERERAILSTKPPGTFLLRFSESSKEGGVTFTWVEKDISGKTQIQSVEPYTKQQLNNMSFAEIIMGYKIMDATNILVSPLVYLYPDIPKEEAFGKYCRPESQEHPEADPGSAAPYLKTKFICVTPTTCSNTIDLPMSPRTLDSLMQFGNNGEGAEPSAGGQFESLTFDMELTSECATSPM

Cc1ccccc1Cl
inactive: [1] | [2] | [3] | [4] | [5] | TIMP1, TIMP1 (gene 7076) | [6] | [7] | [8] | [9] | [10] | [11] | [12] | [13] | [14] | [15]

CCOc1ccc2c(c1)C(C)=CC(C)(C)N2
inactive: [1] | [2] | [3] | [4] | [5] | TIMP1, TIMP1 (gene 7076) | [6] | [7] | [16] | [9] | [10] | [11] | [13] | [17] | [15] | [18]
active: [8] 1.61 µM

CCCCCCCCCCO
inactive: [1] | [2] | [3] | [4] | [5] | [6] | [7] | [16] | [8] | [9] | [10] | [11] | [12] | [13] | [17] | [15]
active: TIMP1, TIMP1 (gene 7076) 12.2 µM

CCCCCCCCCCCCCCCCCC(=O)O
inactive: [1] | [2] | [3] | [4] | [5] | TIMP1, TIMP1 (gene 7076) | [6] | [7] | [16] | [8] | [10] | [11] | [12]

Clc1cc(Cl)c(Cl)cc1Cl
inactive: [1] | [2] | [3] | [4] | [5] | [19] | TIMP1, TIMP1 (gene 7076) | [6] | [7] | [8] | [9] | [10] | [11] | [12] | [13] | [14] | [15] | [18]

CC(CO)OC(C)CO (configuration not stated) (tested in a mixture with another compound)
inactive: [1] | [2] | [3] | [4] | [5] | [19] | TIMP1, TIMP1 (gene 7076) | [6] | [7] | [8] | [9] | [10] | [11] | [12]

NCC1(Cc2noc(=O)[nH]2)CCCCC1
active: [9] 0.226 µM
inactive: [1] | [2] | [3] | [4] | [5] | [19] | TIMP1, TIMP1 (gene 7076) | [6] | [7] | [16] | [8] | [10] | [11] | [14] | [18]

Cc1ccc(N(C)C)cc1
active: [8] 26.6 µM
inactive: [1] | [2] | [3] | [4] | [5] | [19] | TIMP1, TIMP1 (gene 7076) | [6] | [7] | [10] | [11] | [13] | [17] | [15] | [18]
